Compounds with a hit are over-represented: about 0.9% of the library has one in this group of screens.
TexasRed fluor = alters Texas Red total fluorescence, flagging assay interference. Potency, µM (doses to about 106 µM), for the others: at the top dose fluorescence change, negative = quenching. TRb/SRC2 Texas Red total fluorescence interference. 0.29% of 280,000 active; active means well fitted curve in either direction with a large enough effect; inconclusive means small, poorly fitted or top-dose-only effect
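Human TRb ligand-binding domain at 0.6 uM with 20 nM Texas Red SRC2 peptide in Tris buffer containing 1 uM T3 and 5% DMSO, incubated with compound 5 h at ambient temperature. Total fluorescence (555/632 nm) calculated as parallel + 2 × perpendicular.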
RECQ1 helicase = RECQ1 (human) helicase inhibition | RECQ1 DNA unwinding, red fluorescence kinetic read | Potency, µM (doses to about 57.3 µM), for the others: at the highest dose activity, negative = inhibition, hits mostly inhibitors | 0.54% of 240,000 active;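 further: plate controls were vehicle for no effect and no enzyme for full effect; nearly all actives have a fitted effect of over 30% in size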
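50 nM RECQ1T1 preincubated 15 min with compound in Tris pH 8.0 buffer with MgCl2, DTT, Tween-20 and 2.5 ug/ml poly(dI-dC); started with 200 nM TAMRA/BHQ-2 forked duplex and 2 mM ATP. Unwinding read as fluorescence (525/598 nm), two reads 2 h apart.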
BLM helicase inh = blocks DNA unwinding by human BLM helicase; recombinant BLM DNA unwinding, fluorescence dequenching; Potency, µM (doses to about 56.1 µM), inactives show at the highest dose activity change, negative = inhibition, usual class: inhibitors; 0.2% of 350,000 active; AID 2528;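 further: plate controls were vehicle for no effect and no enzyme for full effect; nearly all actives have a fitted effect of over 35% in size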
Target sequence (P54132 whole entry, looked up): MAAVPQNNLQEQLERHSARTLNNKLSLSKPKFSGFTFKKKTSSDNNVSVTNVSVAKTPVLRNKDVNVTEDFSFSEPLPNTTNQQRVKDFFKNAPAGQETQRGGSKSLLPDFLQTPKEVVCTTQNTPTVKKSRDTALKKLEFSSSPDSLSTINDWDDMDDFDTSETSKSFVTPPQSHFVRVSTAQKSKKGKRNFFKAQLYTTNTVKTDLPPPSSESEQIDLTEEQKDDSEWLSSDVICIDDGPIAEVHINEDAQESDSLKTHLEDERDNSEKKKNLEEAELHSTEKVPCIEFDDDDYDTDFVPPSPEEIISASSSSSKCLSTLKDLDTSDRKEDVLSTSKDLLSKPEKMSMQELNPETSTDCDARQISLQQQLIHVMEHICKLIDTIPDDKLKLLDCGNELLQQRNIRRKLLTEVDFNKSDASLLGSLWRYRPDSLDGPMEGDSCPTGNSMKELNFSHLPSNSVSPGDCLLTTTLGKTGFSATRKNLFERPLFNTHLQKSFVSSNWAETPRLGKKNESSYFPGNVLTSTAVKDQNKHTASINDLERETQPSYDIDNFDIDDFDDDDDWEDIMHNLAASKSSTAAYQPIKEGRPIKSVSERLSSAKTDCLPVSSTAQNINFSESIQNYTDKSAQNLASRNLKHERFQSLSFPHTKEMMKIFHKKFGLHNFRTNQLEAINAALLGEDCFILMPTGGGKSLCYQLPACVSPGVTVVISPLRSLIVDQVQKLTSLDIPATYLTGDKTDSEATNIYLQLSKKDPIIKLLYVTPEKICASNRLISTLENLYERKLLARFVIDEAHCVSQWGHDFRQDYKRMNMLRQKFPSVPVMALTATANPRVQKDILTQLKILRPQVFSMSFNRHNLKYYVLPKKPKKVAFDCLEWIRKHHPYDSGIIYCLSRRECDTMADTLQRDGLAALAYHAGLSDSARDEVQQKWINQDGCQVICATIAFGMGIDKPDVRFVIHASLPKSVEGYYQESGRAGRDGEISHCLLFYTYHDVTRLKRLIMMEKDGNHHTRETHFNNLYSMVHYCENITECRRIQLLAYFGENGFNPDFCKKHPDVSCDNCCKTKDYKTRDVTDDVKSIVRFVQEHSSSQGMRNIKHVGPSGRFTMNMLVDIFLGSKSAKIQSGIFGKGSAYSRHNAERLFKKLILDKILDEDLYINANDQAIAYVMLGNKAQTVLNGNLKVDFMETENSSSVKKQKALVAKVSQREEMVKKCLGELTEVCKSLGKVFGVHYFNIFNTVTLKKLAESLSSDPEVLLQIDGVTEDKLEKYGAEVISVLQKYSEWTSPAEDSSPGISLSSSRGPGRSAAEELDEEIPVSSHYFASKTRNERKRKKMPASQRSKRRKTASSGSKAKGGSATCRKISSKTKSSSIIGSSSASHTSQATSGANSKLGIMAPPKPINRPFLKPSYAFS
APE1 inh-1 = blocks human APE1 abasic DNA cleavage; P27695; recombinant APE1, TAMRA/BHQ-2 abasic DNA cleavage fluorescence; Potency, µM (series often up to 65.8 µM), inactives show at the top dose activity change, negative = inhibition, most hits filed as inhibitors; 0.35% of 350,000 active; AID 2517;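 further: plate controls were vehicle for no effect and reference inhibitor for full effect; nearly all actives have a fitted effect of over 55% in size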
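APE1 at 0.75 nM final was preincubated with compound 15 min at room temperature, then 50 nM double-stranded THF abasic-site substrate (5'-TAMRA/3'-BHQ-2) was added. Fluorescence (ex 525/em 598 nm) was read kinetically; third-minus-first read gave activity.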
TRb-SRC2 inh = inhibitors of human thyroid hormone receptor beta-SRC2 interaction. P10828. TRbeta-SRC2 peptide binding, fluorescence polarization; receptor liganded with 1 µM T3. Potency, µM (highest dose often 106 µM), for inactives: at the highest dose activity change, negative = inhibition, usual class: inhibitors. 0.065% of 280,000 active. AID 1469;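 further: plate controls were bound peptide for no effect and peptide without receptor for full effect; nearly all actives have a fitted effect of over 50% in size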
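Binding of a 20-amino-acid Texas Red SRC2 peptide (20 nM) to TRb ligand-binding domain (0.6 uM) with agonist T3 at 1 uM was followed by fluorescence polarization after a 5 hr room-temperature incubation.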
GoLoco inh red = inhibitors of human Gai1-RGS12 GoLoco interaction (red fluorophore); 0.44% of 230,000 active; P63096; Potency, µM (doses to about 61.6 µM), inactives show top-dose activity, negative = inhibition, most hits filed as inhibitors; Gai1:RGS12 GoLoco peptide FP, rhodamine, 10 min; AID 880; active means well fitted inhibition curve with a large enough effect, not every such curve was filed as active; inactive means no such curve, though single readings can be large or run the other way; further: nearly all actives have a fitted effect of over 30% in size
DNA dye displace = counter-screen for APE1 inhibitors: DNA dye displacement; DNA fluorescent dye displacement counterscreen, fluorescence; 7% of 480 active; shares compounds with APE1 inh-1; AID 2564; Potency, µM (top dose mostly 28.5 µM), for the others: at the top dose activity change, negative = inhibition, most hits filed as inhibitors;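 further: loss of thiazole orange fluorescence as the dye is displaced from duplex DNA; 0% = ThO with dsDNA and no compound and -100% = ThO without dsDNA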
EndoIV counter = blocks E. coli endonuclease IV DNA cleavage; shares compounds with APE1 inh-1; E. coli Endo IV, fluorogenic AP-site DNA cleavage; Potency, µM (titrated, usually from 27.1 µM), for inactives: top-dose activity change, negative = inhibition, hits mostly inhibitors; 4% of 560 active; AID 2565;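 further: plate controls were uninhibited enzyme wells for no effect and no enzyme buffer wells for full effect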
APE1 inh-2 = confirmation of inhibitors of human APE1 endonuclease; purified APE1, fluorogenic abasic-site DNA cleavage; shares compounds with APE1 inh-1; 44% of 750 active; Potency, µM (series often up to 57.1 µM), without a hit: at the top dose activity change, negative = inhibition, most hits filed as inhibitors; further: nearly all actives have a fitted effect of over 30% in size
APE1 FP = compounds that displace a DNA probe from human APE1. Potency, µM (highest dose often 28.5 µM), without a hit: at the top dose activity, negative = inhibition, usual class: inhibitors. 7% of 480 active. APE1 binding to TAMRA-labelled double-stranded DNA, fluorescence polarization displacement. shares compounds with APE1 inh-1
Numbers without * were called inactive; i = inactive; ? = inconclusive; · = no result shown; [ ] = dose if it differs, or a comment. Unless noted, the call rests on the fitted dose curve; in most records, active means well fitted curve in the direction sought with a large enough effect; inconclusive means small, poorly fitted or top-dose-only effect, or another doubt; inactive means no such curve, though single readings can be large; an effect the other way counts as inactive or inconclusive. Unless noted, on the % scale 0 is the no-effect control and ±100 the full control effect; potency means the concentration at half of the fitted maximal effect.

SMILES | TexasRed fluor | RECQ1 helicase | BLM helicase inh | APE1 inh-1 | TRb-SRC2 inh | GoLoco inh red | DNA dye displace | EndoIV counter | APE1 inh-2 | APE1 FP
C#CC1(O)CC[C@H]2[C@@H]3CCC4=CCCC[C@@H]4[C@H]3CC[C@@]21C (stereo partly specified) | · | · | · | 9.3%[21 µM] | · | · | · | · | · | ·
COc1cc(OC)c2c(-c3ccccc3)cc(=O)oc2c1C(CC(=O)N1CCN(c2ccccc2)CC1)c1ccc2c(c1)OCO2 (stereo unspecified) | 1.6% | i | -10.8% | ? | -6.8% | 1.6% | 1.7% | -0.5% | 12.6µM* | -43.1%
c1coc(-c2ccc3ncnc(NCc4cccs4)c3c2)c1 | · | · | · | 13.1% | · | · | · | · | · | ·
COc1ccc(OCC(=O)NCC(c2ccc(OC)cc2)N2CCCCC2)cc1 (stereo unspecified) | -2.9% | · | 0.1% | 8.2% | 0.6% | · | · | · | · | ·
Cc1ccc2c(c1)N(CC(=O)NCc1cccc(Cl)c1)C(=O)c1cccnc1O2 | -3.4% | · | -0.6% | · | -1.4% | · | · | · | · | ·
Cc1ccccc1NC(=O)CSc1cn(CC(=O)N(C(C)C)C(C)C)c2ccccc12 | 0.2% | · | 1.8% | · | -11.5% | · | · | · | · | ·
O=C(CSc1nc2ccccc2[nH]1)NC1CCCC1 | 1.4% | -26.5% | -15.3% | ? | -0.7% | 6.4% | · | · | 39.8µM* | ·
O=C1CCCC(O)=C1N=Nc1ccc(C(=O)O)cc1 | 18.0% | ? | 41.3% | 8.91µM* | ? | -14.7% | ? | 65.6% | 10µM* | -9.6%
Cc1ccc2nc(NC(=O)CCCC(=O)O)sc2c1 | -0.9% | i | -3.8% | ? | -1.8% | 7.6% | -5.4% | 3.8% | ? | -26.5%
O=c1c2cc(O)c(O)cc2oc2cc(O)c(C3OC(CO)C(O)C(O)C3O)c(O)c12 (stereo unspecified) | -2.8% | -26.0% | 4.0% | 2.38µM* | -3.7% | 0.8% | 38.4%[57.1 µM] | 70.2%[57.1 µM] | 7.08µM* | 5.6%[57.1 µM]
CCOc1ccc(C(=O)Nc2cccc(NC(=O)c3ccco3)c2)cc1Cl | -18.8% | · | -0.8% | · | -10.0% | · | · | · | · | ·
CCOc1ccc(C(=O)/C=C/Nc2ccc(S(=O)(=O)Nc3onc(C)c3C)cc2)cc1 | -2.2% | 2.4% | -15.4% | 2.9% | 5.1% | -4.6% | · | · | · | ·
CCCCCCCCCCCCCc1ccccc1 | -1.0%[201 µM] | · | · | · | -2.7%[201 µM] | · | · | · | · | ·
COc1ccccc1Nc1nc(-c2sc(N)nc2C)cs1 | · | · | -5.1% | 21.1% | · | · | · | · | · | ·
N#Cc1c(-c2ccc(C(F)(F)F)cc2)no[n+]1[O-] | · | · | · | -2.0% | · | · | · | · | · | ·
Cc1c(-c2ccc(Cl)cc2)oc(=O)c2c(N)n(-c3ccccc3)nc12 | 0.9% | -10.1% | ? | -6.6% | -3.1% | -0.2% | · | · | ? | ·
Nc1ncnc2c1ncn2[C@H]1O[C@@H](CSCC[C@@H](N)C(=O)O)[C@H](O)[C@@H]1O | 0.6% | 18.0% | · | 3.3% | -1.3% | -1.0% | · | · | · | ·
N[C@H](C(=O)O)[C@H]1C[C@@H]1C(=O)O | 1.3% | -3.3% | · | -5.7% | -2.6% | 10.6% | · | -24.9%[57.1 µM] | 2.51µM* | ·
O=C(O)c1ccc(-n2cccc2/C=C2/NC(=O)N(c3ccccc3)C2=O)cc1 | -3.4% | 25.1µM* | -2.2% | 2.51µM* | -4.1% | -9.0% | -2.6% | -11.5% | 3.98µM* | 12.6µM*
O=C(O)CCCN1C(=O)/C(=C\c2ccco2)SC1=S | -6.7% | ? | 59.0% | 20µM* | -6.2% | 42.8% | -3.7% | 68.8% | ? | -0.8%
CCC(=O)N1CCCc2cc(S(=O)(=O)NCc3cccs3)ccc21 | -2.3% | -1.2% | -1.4% | -1.1% | -18.0% | -8.8% | · | · | · | ·
C=CCCCCCCCCC=O | -0.7%[201 µM] | · | · | · | -4.6%[201 µM] | · | · | · | · | ·
C[n+]1ccccc1/C=C1\Sc2ccccc2N1CCO | · | · | -3.6% | 24.6% | · | · | · | · | · | ·
CC(C(=O)O)N1C(=O)/C(=C/C=C/c2ccco2)SC1=S (stereo unspecified) | ? | 6.31µM* | ? | 2.82µM* | 11.8% | -6.7% | 6.8% | 97.2% | 0.891µM* | 12.6µM*
NS(=O)(=O)c1ccc(N=Nc2ccc(=O)[nH]c2O)cc1 | -4.0% | -0.1% | -2.6% | 15.8µM* | 4.9% | -51.1% | · | · | ? | ·
NC[C@H]1O[C@H](O[C@H]2[C@H](O[C@@H]3O[C@H](CO)[C@@H](O)[C@H]3O)C(O)[C@H](N)C[C@@H]2N)[C@H](N)[C@@H](O)[C@@H]1O (stereo partly specified) | · | · | · | 4.2%[21 µM] | · | · | · | · | · | ·
COc1cccc(Cn2c(=O)c(-c3cccs3)nc3cnc(N(C)C)nc32)c1 | · | -2.0% | -5.5% | -0.4% | · | 0.4% | · | · | · | ·
Fc1ccc(C2CC(c3cccs3)=NN2c2ccccc2)cc1 (stereo unspecified) | -2.2% | i | -10.4% | -6.1% | 2.0% | 12.3% | · | · | -16.8% | ·
Cc1ccc(Cn2cnc3c(cnn3C(C)(C)C)c2=O)cc1F | · | · | · | -3.1% | · | · | · | · | · | ·
Cn1cnnc1SCC(=O)Nc1nc(-c2ccccc2)cs1 | -4.4% | -4.1% | -22.2% | ? | 7.4% | 72.0% | -7.8% | -0.8% | ? | 8.4%

Compound activity as filed in PubChem BioAssay.
